Where a name gives a salt, the structure may show the parent alone.

The first assay concerns thyroid hormone receptor (endogenous TRα and TRβ). More on the design: species or system GH3-TRE-Luc (rat pituitary); GH3-TRE-Luc luciferase reporter, antagonist mode against 1 nM T3, loss of signal, qHTS. The conditions noted are these: antagonist mode, 1 nM T3, no GH3 cytotoxicity hit, read-out: Average AC50 (uM) GH3-TRE-Antag.
Consider `OC(c1ccccc1)(c1ccccc1)C1CCNCC1` [Azacyclonol], for which the AC50 turned out to be 10.4 µM.

For the molecule `Nc1ccccc1C(=O)Oc1ccc2ccccc2c1` [Naphthalen-2-yl 2-aminobenzoate], the AC50 turned out to be 82.4 µM.

Regarding `CNC(=O)O/N=C(\SC)C(=O)N(C)C` [Oxamyl], the AC50 is over 90 µM.

For the molecule `Nc1ccc(-c2ccccc2)cc1` [4-Biphenylamine hydrochloride], the half-maximal activity concentration (AC50) was 76.8 µM.

In the case of `O=[N+]([O-])c1cccc2cccc([N+](=O)[O-])c12` [1,8-Dinitronaphthalene], the AC50 was 49.5 µM.

As for `COC1=CC=C2[C@H]3Cc4ccc(OC)c5c4[C@@]2(CCN3C)[C@H]1O5` [Thebaine], the AC50 is over 20 µM.

With `O=C(O)Cc1ccccc1` [Phenylacetic acid], the AC50 came out at 18.1 µM.

For `NC(=S)Nc1ccccc1` [1-Phenyl-2-thiourea], the AC50 stood at 43.9 µM.

Regarding `C[C@]12CC[C@H](O)C[C@H]1CC[C@@H]1[C@@H]2CC[C@]2(C)[C@@H](c3ccc(=O)oc3)C[C@H]3O[C@]132` [Bufogenin], the AC50 worked out at 39.2 µM.

`COC(=O)c1c(C(F)F)nc(C(F)(F)F)c(C2=NCCS2)c1CC(C)C` [Thiazopyr]: the AC50 was over 90 µM.

On to `CNC(=O)Oc1cccc(N=CN(C)C)c1` [Formetanate hydrochloride], for which the AC50 worked out at 70.8 µM.

As for `CNP(=O)(OC)Oc1ccc(C(C)(C)C)cc1Cl` (stereo not shown) [Crufomate], the AC50 was determined as 52.9 µM.

As to `C[C@]12C=CC(=O)C=C1CC[C@@H]1[C@@H]2CC[C@@]2(C)[C@H]1CC[C@]2(C)O` [Methandrostenolone], the AC50 is 34.4 µM.

With `COP(=S)(OC)Oc1cc(Cl)c(Br)cc1Cl` [Bromofos], the AC50 stood at 65.8 µM.

Take `C[C@@H]1[C@H]2Cc3ccc(O)cc3[C@]1(C)CCN2C` [(-)-Metazocine fumarate (1:1)]: the AC50 is 50.6 µM.

On to `COc1cc(CC(C)N)cc2c1OCO2` (stereo not shown) [1-(7-Methoxy-1,3-benzodioxol-5-yl)propan-2-amine hydrochloride], for which the AC50 is 48.3 µM.

Regarding `CCOP(=O)(OCC)O/C(=C\Cl)c1ccc(Cl)cc1Cl` [Chlorfenvinphos], the AC50 is over 50 µM.

`CC(C)(N)Cc1ccc(Cl)cc1` [Chlorphentermine hydrochloride]: the AC50 was 39.2 µM.

In the case of `CN(C)c1ccc(N=Nc2ccccc2)cc1` [4-(Dimethylamino)azobenzene], the AC50 came out at 80.1 µM.

In the case of `Cn1c(-c2ccccc2)cc(-c2ccccc2)[n+]1C` [Difenzoquat metilsulfate], the half-maximal activity concentration (AC50) is 68.7 µM.

In the case of `Nc1ccc2c(c1)Cc1ccccc1-2` [2-Aminofluorene], the AC50 is 52 µM.

Regarding `Clc1cccc(N2CCNCC2)c1` [1-(3-Chlorophenyl)piperazine], the concentration at half-maximal activity (AC50) turned out to be 20 µM.

With `COP(=O)(OC)O/C(=C\Cl)c1cc(Cl)c(Cl)cc1Cl` [Z-Tetrachlorvinphos], the half-maximal activity concentration (AC50) is 37.7 µM.

Take `CCOP(=S)(OCC)Oc1ccc2c(C)c(Cl)c(=O)oc2c1` [Coumaphos]: the AC50 is over 50 µM.

For `COP(=S)(OC)SCN1C(=O)c2ccccc2C1=O` [Phosmet], the AC50 was over 50 µM.

Consider `C[C@]12CC[C@H]3[C@@H](CCC4=C(Cl)C(=O)CC[C@@]43C)[C@@H]1CC[C@@H]2O` [Clostebol], for which the half-maximal activity concentration (AC50) was determined as 29.2 µM.

In the case of `CCCCCCCCCCCCBr` [1-Bromododecane], the AC50 is 93.3 µM.

As for `CON(C)C(=O)Nc1ccc(Br)c(Cl)c1` [Chlorbromuron], the half-maximal activity concentration (AC50) was determined as 60.7 µM.

Staying with this assay, now noted: read-out: Average AC50 (uM) GH3-TRE-Antag; 24 h; antagonist.
As to `CC[C@H]1C[C@H]2[C@@H]3CCC4=CC(=O)CC[C@@H]4[C@H]3CC[C@]2(C)[C@H]1O` [Oxendolone], the AC50 was 21.2 µM.

As for `C[C@]12CC[C@H]3[C@@H](CCC4=CC(=O)CC[C@@H]43)[C@@H]1CC[C@@H]2OC(=O)CCc1ccccc1` [Nandrolone phenpropionate], the AC50 was 19.5 µM.

`C[C@]12CC[C@H]3[C@@H](CCC4=CC(=O)CC[C@@H]43)[C@@H]1CC[C@@H]2O` [Nandrolone]: the AC50 was found to be 32.5 µM.

With `O=C1Nc2ccc(Cl)cc2C(c2ccccc2Cl)=NC1O` (stereo not shown) [Lorazepam], the AC50 is over 50 µM.

Regarding `CN1C(=O)CN=C(c2ccccc2)c2cc(Cl)ccc21` [Diazepam], the AC50 was 49.5 µM.

For `O=c1oc2ccccc2c(O)c1C(CC(O)c1ccc(-c2ccc(Br)cc2)cc1)c1ccccc1` (stereo not shown) [Bromadiolone], the concentration at half-maximal activity (AC50) is 44.3 µM.

`Cl[Si](Cl)(c1ccccc1)c1ccccc1` [Dichlorodiphenylsilane]: the AC50 was determined as 76.3 µM.

Turning to `Nc1c(Cl)cc([N+](=O)[O-])cc1Cl` [Dicloran], the concentration at half-maximal activity (AC50) was found to be 91.8 µM.

Regarding `O=C1CN=C(c2ccccc2)c2cc(Cl)ccc2N1` [Desmethyldiazepam], the half-maximal activity concentration (AC50) turned out to be 22.9 µM.

These data come from PMC6792352, “Limited Chemical Structural Diversity Found to Modulate Thyroid Hormone Receptor in the Tox21 Chemical Library” (Environmental Health Perspectives, 2019).
